This note sets out measurements from PubChem BioAssay AID1508600 (Functional Genomics Laboratory (NCATS/FGL), 2020).

The whole screen tested about 53,000 sequences, of which about 3,700 (7%) were called active. This is one part of a sample in which actives are shown more often than they occur. A number with no mark means an inactive call.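 Rule for the calls: active = gene knockdowns whose robust z-score for IL-1 alpha signal is at least 2 or at most -2, so actives lie on both sides; inactive = the rest.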

The assay can be described thus: Components of the Cytosolic LPS Sensing Pathway: Gene Identification via Genome-wide siRNA Screen.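 Note: robust z of the log signal after scaling to non-targeting control siRNA wells of the plate.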 To be noted: RAW264.7 macrophages, IL-1a HTRF, actives lie on both sides, screened at 100 nM (by protocol), cells primed 5 h with Pam3CSK4 first. Summed up:
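Three distinct siRNAs per gene were tested singly at 100 nM in RAW264.7 macrophages. Following Pam3CSK4 priming and 24 hour LipidA transfection, IL-1a secretion was read by HTRF.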
(TR-FRET usually uses a lanthanide donor and a delayed reading to cut background.)
On to CCUUACCAGGAAACAUAUUTT against Dennd10, for which the z-score is -1.33.
Turning to CGUGAUUUCAGUGAGGGUGTT against Tarsl2, the z-score was 0.996.
In the case of GGUGUUAGCGAAAUGCUCATT against Prl7b1, the z-score is -0.875.
Next, GCCUCCUAUCCUGGGAAGATT against Prss3: 2.54 (active); GGAGGAAAAACAGUGCAGATT against Smchd1: -1.54; GCUUCUUAUGAAAAGAUGCTT against Epc2: 0.463.
GGUUCUGGAAGUGAAGGUGTT against Prg2: the z-score was -0.00973.
On to CCAAUUCAAUUAGACUAGATT against 9430015G10Rik, for which the z-score was 0.89.
With GGCAGAAUUUGAGCACUUUTT against B4galnt2, the z-score was -2 (active).
Next, CCACAUCAAGUCUAUCAUCTT against Ryr1: -1.19; GGACAAAACGUGCAAUAUGTT against Pkdcc: -0.188.
With CCUGGCAGAGCAUUAUCUATT against Tmem201 the figure was 0.558; with GGAUGGUGAAAAUCUUGAGTT against Mindy1, 1.39.
With GGAGCAAGAGUCUAAAUGATT against Rubcn, the z-score is -2.23 (active).
For the sequence CCAGCUUCAUGCGUUUAAATT against Stx16, the z-score was 1.4.
As for GGCUUCCUCCACUCUUUCCTT against Rhbg, the z-score was -1.81.
With CCUUCAAGUACUUUCUCCGTT against Dcakd the figure was 1.22.
Regarding CGAUCAAAAAAAUCGUGUGTT against Cfap97, the z-score is 0.587.
GGAUUUAAUGGUAAAUCACTT against Relch: the z-score is 0.034.
Turning to CGUGGUGAACGAGAUUGAUTT against Kcnab1, the z-score was 1.21.
Take GGGCAUCUCAGAUUUAGCUTT against Cct3: the z-score is -0.0572.
As to GGAUAUGAAACAAUAACAGTT against Arid5b, the z-score was -0.349.
As for GGCCAAGAAAAUCCUGUGGTT against Mfsd5, the z-score is -2.71 (active).
Regarding GGGCCACAGGAUCUCACUUTT against 1700009J07Rik, the z-score is -1.88.
As to GCCAGGUGGAACCAAGUAUTT against Zcchc17, the z-score is -1.67.
Turning to GGUACCAUAUGAGAGCUAATT against Tsr2, the z-score is 2.7 (active).
Take GGCUGCUGUCAUUAUUUGUTT against Terf2: the z-score was -0.768.
Consider GUGCUUUCGUGUUUUUCAATT against Klrb1b, for which the z-score was -0.388.
For the sequence CGAUUGAUGAAUCUGGUUCTT against Racgap1, the z-score was -0.31.
With GGAGUGACAAAAGAAAUAATT against Nudt12, the z-score is 0.489.
As for GGACAACAUUAUAGGAAAGTT against Neu3, the z-score was 2.36 (active).
Next, CCUUCUCAUAGUGAAAGUATT against Zkscan5: 1.05.
Turning to GCUCUCCAUUACGUGCUUGTT against Rrp9, the z-score was 1.39.
Consider GAAGACUUCAAUCAACCAGTT against Trim6, for which the z-score is -0.396.
For the sequence GCAAUAAUCGUUCUCAAAATT against Prkab1, the z-score was 1.5.
GGAAAUGUUGCCGUUGUCCTT against Mfsd8: the z-score is 2.13 (active).
Regarding CCAGAUGGGAUACCUCUACTT against Tmed6, the z-score was 0.303.
As for GGCCUGCUUCAAACAGUUUTT against Slc1a6, the z-score is 0.648.
With GCACACCCAAUGCUCUAAGTT against Nprl3 the figure was 1.25; with GGUUUUAUCUCUUGUGCCCTT against Myl10, -0.565.
GGAGCAUAUACAACUCAGCTT against Dis3l: the z-score is 0.1.
Next, GGCAGCAUUGAGUGUGUGATT against Asb13: 2.53 (active); GGAUCUAAAGGUGAGUCAATT against Dcaf12l1: -0.388; GGAUUAUUUUAAGUGGAGATT against Dna2: -0.103.
As for “GCCAGGUGUGGUGACUCAUTT against Tprkb”, the z-score is 0.584.
As for GGCUACCAUGGACACAUCATT against Magea7-ps, the z-score is -2.31 (active).
On to CCACCUGACUUUUGGAAGATT against Coro1b, for which the z-score was -1.8.
Consider CCCAUGACUAUCCAAACAATT against Kcnmb2, for which the z-score was -1.52.
As for GGAUGCUCAUGGACCUUUGTT against Olfr1122, the z-score was 0.931.
Next, GGUCAUGGAUCAGAAAGAATT against Hnrnpd: 0.297; CCCUCACUAUAACACUAUUTT against Six5: -0.418.
With CCAGUUAAGCCAAACUAUGTT against Wdr5, the z-score was -2.21 (active).
As for GGGAACUUUAGCUUAAAUUTT against Lypd6, the z-score is 0.135.
For GAGGAAGACACUUUUCCUGTT against Atp23, the z-score was 0.765.
As to GGAAAGAAAUGAAUCAGUATT against Rnf216, the z-score was 0.882.
On to CCUACAAGCAGAGUACAAUTT against Myo10, for which the z-score is 1.06.
Consider GCCCUUACUUAGGUCUAGGTT against Kctd12, for which the z-score was -0.522.
Turning to GCCCAAACGAAAAAUGGCCTT against Abl1, the z-score was 2.95 (active).
With GGCAGAAACGUGGACUAAATT against Mmp12 the figure was -1.29.
In the case of GCUCAAAGUUUGAACUGGCTT against Atxn2l, the z-score is 0.153.
With GGCCUACCUGGUUGAGAAATT against Spam1 the figure was 1.44.
With GCCAUGUAGCACGUAACAGTT against Haus6 the figure was -0.368.
With GGUCUUCUUCUUCAAAGCUTT against Mrpl46 the figure was -1.27; with GGAAUUUUCUACAUGUGUGTT against Lim2, -2.12 (active).
For the sequence GGUUUAAGGUAGUUCAUGATT against Faf1, the z-score was -0.0439.
GCCACUAGUGAAGACAUCCTT against Adamtsl1: the z-score is -0.149.
For the sequence GGAGAUGUGUUGAGUUUUCTT against Abcg2, the z-score is 4.47 (active).
On to GGGCAACUUUGAUUAAUCATT against Hsd3b7, for which the z-score was 1.02.
Regarding GGCAGUGUACAUCUGGAUATT against Olfr611, the z-score is 1.85.
With CGUGAGAUCAUUGAUGUGGTT against Ankrd2 the figure was -1.16; with CGAAGUGGUCAAGUUCUCUTT against Fbxo17, -2.09 (active); with CGCAUCAUAAUGAUUGUGATT against Matn2, -0.269.
For GGACCAAUUGGAUCCUUUUTT against Olfr1340, the z-score is -1.6.
Regarding GACUACAAAGGAGAGCAAATT against Igfbp6, the z-score was 2.07 (active).
With CCCUUUAUUAUUCCACUGUTT against Olfr530 the figure was -1.12.
In the case of GGGCUCACUCUGUCUCUACTT against Rpp25l, the z-score was -0.378.
Regarding CCUGUUUUCCGACUUGUUGTT against Il4ra, the z-score was 0.809.
As for CCGGGUAGUGAGUAAGCUUTT against Neu2, the z-score was -3.51 (active).
As for GGACUGUGAUCAGGUUUGUTT against Elk3, the z-score is 0.695.
As for GGGUUUCUUACUGAAGAAATT against Mindy2, the z-score is -1.43.
For the sequence GGAAUAGAAGCACUGUGUGTT against Brs3, the z-score was -1.35.
For the sequence CGGAACCAUAGGGAAUCAGTT against Cmc2, the z-score was 2.04 (active).
With GGAUCAUUUGUUAAUGUACTT against Ddx3y the figure was 0.0896; with GUCUGCAUCACCUUCACCATT against Lhb, -0.301.
With GGAACUGGGUUCAUCCACATT against Snrpb2, the z-score is -2.02 (active).
With CGGCAAAUUCGUGAAAAGGTT against Olfr575, the z-score was 0.118.
With GGCAAGGCUACUACUUGCATT against Fgf14 the figure was -0.117; with GCAUUCAUGUGCUCUGCCCTT against Ifitm6, -0.952; with GCCCUUAUGGACGAAAUUUTT against Ang2, 0.0523.
Consider GGACUUGAAACUUCUGGAUTT against Nudt16, for which the z-score is 0.453.
As to GGGACACUAGAAGUAGGGATT against Pramel4, the z-score is 0.299.
With GCUGUGUGCCACUUUAUGUTT against Ebna1bp2 the figure was 0.583; with GGUAUUUCAGAUAACCUGGTT against Bbs12, 2.9 (active); with GGACCAUGAGAAAUUUAAUTT against Nr2f1, 1.41.
With GGAGAAUGGCCACGUAAAATT against Marcks the figure was 0.294.
With GGGAUUCAUACUACUUAACTT against Olfr304 the figure was 1.32; with AACUGUACAUUGAAGCAGATT against Cstf3, 0.391; with GCUGAUAAGGAGGUACCAUTT against Igf2r, 0.916.
In the case of GCCUAUUGUAAAUACAGGUTT against Bdnf, the z-score was 0.6.
As to GGAGACCAAAAAGAAAUAATT against Cmas, the z-score is 0.622.
As for CGAGAAUACCAAACUCGUGTT against Usp17ld, the z-score is -0.255.
Turning to CCAGUGAUUAUCUUUAAUGTT against Slc9c1, the z-score is -0.435.
In the case of GGCUGGAUGUAGAAAAUAUTT against Aspm, the z-score is -2.1 (active).
Take GGCAGAUGUACUGAUUAAATT against Tmprss11g: the z-score was 1.05.
As for GGAUCUCAGAUUUACUGUCTT against Dedd2, the z-score is 0.484.
As to GGCAGGCAGAAAGCUUUGUTT against Olfr1054, the z-score was 1.8.
Next, GCAUGAAGAGCUAAUGCUATT against Eprs: -0.364.
Take GGAGCUGAUGACUUCAGGCTT against Mmp19: the z-score is 1.17.
